Laboratory results as given in PubChem BioAssay AID1671202 (University of Kansas High Throughput Screening Laboratory, 2021).
Where “and” joins values, the source holds several entries; their conditions need not be identical. Equal values may be shown once. Out of some 190,000 compounds screened, about 6,900 (3.6%) were called active. This is one part of a sample in which actives are shown more often than they occur. A number with no mark means an inactive call. Rule as the data show it: active = inhibition above about 50%; inactive = the rest.

target: Huntingtin (Homo sapiens) (UniProt P42858); test: mutant huntingtin-calmodulin interaction inhibitors – biochemical, AlphaScreen, primary screen (AID 1671202); details: AlphaScreen His-mHTT/GST-CaM binding, luminescence; at 15 µM; stronger effect = higher value;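 also: 0% = both proteins with DMSO and 100% = one protein alone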
Sequence (P42858 whole entry, looked up, stated change not applied): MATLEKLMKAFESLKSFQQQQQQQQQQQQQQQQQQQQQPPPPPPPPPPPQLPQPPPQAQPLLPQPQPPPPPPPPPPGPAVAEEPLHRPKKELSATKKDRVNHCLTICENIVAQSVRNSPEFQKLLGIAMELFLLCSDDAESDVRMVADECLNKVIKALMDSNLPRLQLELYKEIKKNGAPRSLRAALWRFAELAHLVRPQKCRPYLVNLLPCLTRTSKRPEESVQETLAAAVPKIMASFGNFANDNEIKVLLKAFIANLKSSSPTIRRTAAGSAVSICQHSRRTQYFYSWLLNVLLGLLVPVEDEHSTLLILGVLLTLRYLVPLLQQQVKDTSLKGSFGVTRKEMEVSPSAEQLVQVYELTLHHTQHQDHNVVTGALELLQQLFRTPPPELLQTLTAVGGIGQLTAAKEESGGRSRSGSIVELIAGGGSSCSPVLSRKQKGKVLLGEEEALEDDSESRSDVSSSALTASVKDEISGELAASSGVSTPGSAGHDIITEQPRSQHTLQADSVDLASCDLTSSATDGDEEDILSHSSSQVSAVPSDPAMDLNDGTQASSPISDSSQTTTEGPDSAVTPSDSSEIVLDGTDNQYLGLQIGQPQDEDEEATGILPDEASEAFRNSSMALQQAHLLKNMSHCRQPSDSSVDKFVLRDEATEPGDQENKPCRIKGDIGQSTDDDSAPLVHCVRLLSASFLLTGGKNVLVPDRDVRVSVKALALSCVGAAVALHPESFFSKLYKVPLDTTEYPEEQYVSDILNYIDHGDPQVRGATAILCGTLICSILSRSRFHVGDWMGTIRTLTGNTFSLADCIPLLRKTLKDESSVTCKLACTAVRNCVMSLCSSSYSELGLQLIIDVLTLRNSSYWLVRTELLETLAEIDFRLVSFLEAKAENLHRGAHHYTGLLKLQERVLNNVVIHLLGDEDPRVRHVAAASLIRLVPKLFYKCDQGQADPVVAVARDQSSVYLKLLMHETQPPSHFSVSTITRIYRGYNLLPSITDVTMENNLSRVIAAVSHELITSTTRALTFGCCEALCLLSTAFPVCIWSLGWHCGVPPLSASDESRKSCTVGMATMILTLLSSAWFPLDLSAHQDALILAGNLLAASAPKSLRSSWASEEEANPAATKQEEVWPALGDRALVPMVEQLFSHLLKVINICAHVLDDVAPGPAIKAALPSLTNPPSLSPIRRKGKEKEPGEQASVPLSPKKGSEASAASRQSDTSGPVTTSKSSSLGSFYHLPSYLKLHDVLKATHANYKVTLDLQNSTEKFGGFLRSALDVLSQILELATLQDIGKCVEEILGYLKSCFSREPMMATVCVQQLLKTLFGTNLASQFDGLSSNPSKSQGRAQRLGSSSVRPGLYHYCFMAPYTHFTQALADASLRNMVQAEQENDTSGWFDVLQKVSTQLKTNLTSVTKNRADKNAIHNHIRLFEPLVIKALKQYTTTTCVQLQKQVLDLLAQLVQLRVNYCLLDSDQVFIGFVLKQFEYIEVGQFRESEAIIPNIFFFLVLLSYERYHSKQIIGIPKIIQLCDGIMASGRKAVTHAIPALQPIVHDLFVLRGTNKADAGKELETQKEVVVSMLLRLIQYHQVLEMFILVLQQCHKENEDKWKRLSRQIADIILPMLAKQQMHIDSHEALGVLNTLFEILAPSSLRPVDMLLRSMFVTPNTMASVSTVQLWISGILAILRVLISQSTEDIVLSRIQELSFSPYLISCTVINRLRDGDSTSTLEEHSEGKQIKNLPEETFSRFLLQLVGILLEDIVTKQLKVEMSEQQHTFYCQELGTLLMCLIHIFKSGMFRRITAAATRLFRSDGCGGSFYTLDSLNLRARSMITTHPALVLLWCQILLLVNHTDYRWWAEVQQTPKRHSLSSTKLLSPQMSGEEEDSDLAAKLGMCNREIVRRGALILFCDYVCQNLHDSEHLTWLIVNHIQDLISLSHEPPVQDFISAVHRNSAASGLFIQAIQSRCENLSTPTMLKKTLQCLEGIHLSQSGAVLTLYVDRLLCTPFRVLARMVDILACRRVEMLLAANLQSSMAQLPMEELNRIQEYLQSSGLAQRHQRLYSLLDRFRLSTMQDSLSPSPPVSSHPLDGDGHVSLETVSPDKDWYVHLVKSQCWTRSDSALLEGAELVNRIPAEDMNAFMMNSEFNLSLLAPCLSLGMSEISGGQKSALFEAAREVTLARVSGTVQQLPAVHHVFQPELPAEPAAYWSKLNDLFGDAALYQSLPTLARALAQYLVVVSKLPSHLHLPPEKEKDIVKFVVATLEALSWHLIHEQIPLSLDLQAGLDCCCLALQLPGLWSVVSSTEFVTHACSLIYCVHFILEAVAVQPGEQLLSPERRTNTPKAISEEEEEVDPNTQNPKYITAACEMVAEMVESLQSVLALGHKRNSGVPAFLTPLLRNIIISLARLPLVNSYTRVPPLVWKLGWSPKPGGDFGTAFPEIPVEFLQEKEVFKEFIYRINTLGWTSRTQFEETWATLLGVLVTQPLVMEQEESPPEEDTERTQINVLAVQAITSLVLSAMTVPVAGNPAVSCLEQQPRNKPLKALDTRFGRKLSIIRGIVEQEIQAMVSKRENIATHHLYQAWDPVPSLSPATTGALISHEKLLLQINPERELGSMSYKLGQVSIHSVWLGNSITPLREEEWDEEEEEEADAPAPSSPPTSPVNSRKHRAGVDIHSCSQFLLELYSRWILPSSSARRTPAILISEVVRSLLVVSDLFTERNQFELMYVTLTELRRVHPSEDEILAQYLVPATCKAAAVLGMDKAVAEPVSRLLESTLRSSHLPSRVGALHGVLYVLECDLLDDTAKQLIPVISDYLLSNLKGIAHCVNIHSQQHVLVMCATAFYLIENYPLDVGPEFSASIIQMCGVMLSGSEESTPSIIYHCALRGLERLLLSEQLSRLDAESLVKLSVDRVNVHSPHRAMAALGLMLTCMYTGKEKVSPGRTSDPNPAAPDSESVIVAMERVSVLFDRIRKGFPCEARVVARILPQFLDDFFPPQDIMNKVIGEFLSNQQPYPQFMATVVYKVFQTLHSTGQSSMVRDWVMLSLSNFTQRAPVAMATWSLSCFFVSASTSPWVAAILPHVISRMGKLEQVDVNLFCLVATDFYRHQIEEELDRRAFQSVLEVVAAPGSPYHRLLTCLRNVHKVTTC

SMILES | inhibition
Nc1ccc(Cc2ccc(N)c(Cl)c2)cc1Cl | 14.7%
CC(=O)c1ccc(OC(NC(=O)Cc2ccccc2)C(Cl)(Cl)Cl)cc1 (stereo not given) | 50% (active)
O=[N+]([O-])c1cccc(C(Cl)Cl)c1 | -5.2%
CCCCS(=O)(=O)N1CCC2(C1)C(=O)N(C)c1ccc(OC)cc12 (stereo not given) | 12.5%
CCCn1c(=O)cc(C)c2ccc(OCC(=O)N3CCN(C)CC3)cc21 | -3.5%
CCOC(=O)c1ccc(NC(=O)c2cccn(Cc3ccc(C(F)(F)F)cc3)c2=O)cc1 | 83.3% (active)
O=[N+]([O-])c1ccc(NCCNc2ccc([N+](=O)[O-])c3cccnc23)cc1 | 1.26%
O=C(Cc1c[nH]c2ccccc12)N1CCCN(C2CCN(Cc3ccc(F)cc3)C2=O)CC1 (stereo not given) | 44.9%
CCN(CC)CCNc1ccc([N+](=O)[O-])c2cccnc12 | -2.5% and 9%
COc1ccc(CCC(=O)N2CCC3(C2)C(=O)N(C)c2ccc(OC)cc23)cc1 (stereo not given) | 6.74%
Nc1ccc(-c2ccc(N)c(N)c2)cc1N | 92.1% (active)
CC(C)c1cc(=O)n2c(n1)SCC2CC(=O)N1CC2CC(C1)c1cccc(=O)n1C2 (stereo not given) | -1.2%
COC(=O)c1ccc2[se]c(CC3CCCCC3)c(I)c2c1 | -13.6%
CC(C)CCNC(=O)CN1C(=O)C(C)N=C(c2ccccc2)c2ccccc21 (stereo not given) | 5%
CC(C)CCn1c(=O)c(C(=O)Nc2ccccn2)c(O)c2ccccc21 | -1%
Cc1csc(NC(=O)c2cccn(Cc3cccc([N+](=O)[O-])c3)c2=O)n1 | -9.9%
CCN(CC)CC#CCOc1ccccc1 | -4.9%
CC(C)(CNc1ccc([N+](=O)[O-])c2cccnc12)CNS(=O)(=O)c1ccc(Cl)cc1 | 54% (active)
O=c1cccc2n1CC1CC2CN(Cc2cc(Cl)ccc2O)C1 (stereo not given) | 3.2%
CN1CCN(c2nnc(C(F)(F)F)s2)CC1 | -5%
